From PubChem BioAssay come the findings set out here.

In test [1] the test system is Wnt5a (protein binding on small-molecule microarray). The test is described as follows: Wnt5a binders on small-molecule microarray, primary screen, biophysical, 635/667 nm fluorescence (AID 1142).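 Also: fluorescence read at 667 nm with signal to noise per printed feature.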 As to conditions: 635 nm fluorescence, higher = more signal.
Test [2] in a line: cell viability in Huh7 cells, primary screen, cytotoxicity control for HCV replication inhibitor project, CellTiter-Glo luminescence, basal, 48 h (AID 1143).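 Also: Huh7 hepatoma cells carrying a hepatitis C replication reporter with no stimulus; test concentration not given here.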 As to conditions: Huh7 HCV replicon, higher = more signal, called active from +8 up or from −8 down.
The nature of test [3]: P. aeruginosa biofilm formation inhibitors, primary screen, PAO1 strain, BacTiter-Glo luminescence, LB-PBS (AID 1144). As to conditions: 12 h, higher = more signal.
Test [4] in a line: CREB reporter modulators without forskolin, primary screen, cell-based, PC12, CRE-LacZ reporter, unstimulated (AID 1145). As to conditions: no forskolin, luminescence, 4.5 h, higher = more signal, called active from +8 up or from −8 down.
Test [5] can be described thus: CREB reporter modulators under forskolin, primary screen, cell-based, PC12, CRE-LacZ reporter, forskolin-stimulated (AID 1146).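 Also: PC12 cells with 6xCRE LacZ reporter stimulated by forskolin 10 µM; beta-galactosidase reporter signal reflecting CREB driven transcription.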 Conditions: luminescence, 4.5 h, higher = more signal, called active from +8 up or from −8 down.
Test [6] concerns the target Streptavidin (Streptomyces avidinii) (UniProt P22629). The test is described as follows: streptavidin binders on small-molecule microarray, primary screen, artefact control for SMM compound annotation, biophysical, 635/667 nm fluorescence (AID 1147).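 Also: signal reflects streptavidin binding to arrayed compounds as a control protein.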 As to conditions: streptavidin binding, higher = more signal.
Test [7] can be described thus: small-molecule binders of probe aInhba, primary screen, biochemical, small-molecule microarray, 635/667 nm fluorescence (AID 1148).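 Also: score merges 667nm spot fluorescence with signal-to-noise for antibody binding to printed compounds.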 As to conditions: higher = more signal.
In test [8] the target is Torsin-1A (Homo sapiens) (UniProt O14656). The test is described as follows: torsin A binders from cell lysate, primary screen, small-molecule microarray, wild-type, 635/667 nm (AID 1149). Conditions: COS7 hTOR1A-WT lysate, 635 nm fluorescence, higher = more signal.
Chain of Torsin-1A (Homo sapiens) (O14656 whole entry, looked up): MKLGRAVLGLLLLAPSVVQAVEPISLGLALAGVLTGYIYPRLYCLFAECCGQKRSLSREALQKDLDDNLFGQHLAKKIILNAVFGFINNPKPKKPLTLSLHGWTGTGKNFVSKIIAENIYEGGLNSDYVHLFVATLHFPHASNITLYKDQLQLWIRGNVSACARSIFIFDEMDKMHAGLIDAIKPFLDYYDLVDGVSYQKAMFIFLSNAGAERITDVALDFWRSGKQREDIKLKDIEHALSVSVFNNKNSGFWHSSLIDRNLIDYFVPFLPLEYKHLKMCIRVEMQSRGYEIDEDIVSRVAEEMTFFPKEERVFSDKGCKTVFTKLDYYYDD
The target is the same in test [9]. As to the kind of experiment: small-molecule binders of mutant TOR1A in lysate, primary screen, cell lysate, small-molecule microarray, COS7 lysate, 635/667 nm fluorescence (AID 1150).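 Also: score pools 667 nm emission and signal to noise measuring lysate protein binding.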 Conditions: COS7 hTOR1A mutant lysate, 635 nm fluorescence, higher = more signal.
The test system of test [10] is Sonic hedgehog protein (Shh). The test is described as follows: small-molecule binders of Shh protein, primary screen, biochemical, small-molecule microarray, 635/667 nm fluorescence (AID 1151).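 Also: Shh protein binding to compounds spotted on small-molecule microarray slides; score combines spot fluorescence intensity with signal-to-noise across triplicate slides.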 Conditions: small-molecule microarray binding, 635 nm fluorescence; higher = more signal.

Active and inactive are the calls of the source. Unless noted, no rule for the calls is given here.

Chain of Streptavidin (Streptomyces avidinii) (P22629 whole entry, looked up): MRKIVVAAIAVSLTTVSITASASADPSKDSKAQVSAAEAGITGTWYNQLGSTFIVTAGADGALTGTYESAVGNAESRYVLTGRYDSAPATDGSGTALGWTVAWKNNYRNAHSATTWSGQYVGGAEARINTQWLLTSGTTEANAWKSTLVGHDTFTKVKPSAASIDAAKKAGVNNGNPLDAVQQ

For `COc1ccc(C#Cc2ccc3c(c2)[C@]2(C(=O)N3)[C@H](C(=O)NC[C@H](O)c3ccccc3)[C@H]3C(=O)O[C@H](c4ccccc4)[C@H](c4ccccc4)N3[C@@H]2c2ccccc2OCCO)cc1`, the composite z-score in test [1] turned out to be 0.0762; in [6], 0.924; in [7], 0.421; in test [8], 0.123; in [9], 0.535; in [10], 1.68. The z-score in [2] is -5.79 (inactive); in test [3] it was -0.494 (inactive); in [4], -0.463 (inactive); in test [5] it was -0.336 (inactive).
In the case of `Cc1ccc(S[C@]2(C(=O)NCc3ccccc3)CC(=O)N(Cc3ccccc3)[C@@H]2c2ccc(CO)cc2)cc1`, the composite z-score in [1] is -0.202; in test [6], -0.926; in test [7] it was -0.0719; in test [8] it was -0.499; in test [9], 0.248; in test [10], -0.242. The z-score was -0.618 (inactive) in test [2], 0.395 (inactive) in test [3], -0.735 (inactive) in test [4] and -0.26 (inactive) in test [5].
As to `CC(=O)NCCCC[C@@H]1NC(=O)[C@@H]2C[C@H](C(=O)NCCCCCCNC(=O)CS)[C@H](c3ccc(O)cc3)N2C1=O`, the composite z-score in [1] is -0.126; in test [6] it was 0.453; in test [7], -0.0944; in [8], 0.957; in test [9], 0.936; in test [10] it was 0.377. The z-score in test [2] is 0.448 (inactive); in test [3] it was -0.388 (inactive); in test [4], -0.268 (inactive); in test [5], -0.277 (inactive).
`COC(=O)[C@@]1(Cc2ccccc2N=[N+]=[N-])COC(c2ccc(OCCCO)cc2)=N1`: the composite z-score in [1] was 0.193; in [6], 0.175; in test [7], -0.0639; in test [8], 0.678; in [9] it was 1.17; in [10], -0.0614. In addition, the z-score in [2] is -2.44 (inactive); in test [3] it was 0.335 (inactive); in test [4] it was 0.675 (inactive); in test [5] it was 1.68 (inactive).
`COCCCNC(=O)[C@@]1(CCC(=O)OC(C)(C)C)N=C(c2ccc(OCCCO)cc2)O[C@H]1c1ccccc1CN=[N+]=[N-]`: the composite z-score in test [1] was 1.01; in test [6] it was 1.01; in test [7], 0.329; in [8], 1.23; in test [9] it was 1.51; in test [10], 0.103. Besides, the z-score in test [2] is -0.0523 (inactive); in [3], 0.0993 (inactive); in test [4], -0.538 (inactive); in [5], 0.286 (inactive).
On to `CCCCCCCCCCC(O)C1C=CC2C(=O)N(Cc3ccccc3)C(=O)C2N1n1cnnc1` (stereo not given), for which the composite z-score was 0.418 in test [1]; 0.744 in test [6]; 0.437 in [7]; 0.0668 in [8]; 0.567 in [9]; -0.778 in test [10]. Also, the z-score in test [2] was -4.02 (inactive); in [3], -0.0968 (inactive); in [4], -0.0137 (inactive); in test [5], -0.728 (inactive).
For `CCCNC(=O)[C@@H]1c2ccccc2C(=O)N(Cc2ccccc2)[C@H]1c1ccc(CO)cc1`, the composite z-score was -0.0869 in [1]; 0.624 in test [6]; -0.0405 in test [7]; -0.468 in test [8]; -0.221 in test [9]; -0.461 in [10]. Also, the z-score in test [2] was -1.98 (inactive); in test [3], -0.112 (inactive); in test [4], -0.179 (inactive); in test [5], 0.0988 (inactive).
As for `COc1ccc(C#Cc2ccc3c(c2)[C@]2(C(=O)N3)[C@H](C(=O)NC[C@H](O)c3ccccc3)[C@H]3C(=O)O[C@H](c4ccccc4)[C@H](c4ccccc4)N3[C@@H]2c2ccc(OCCO)cc2)cc1`, the composite z-score in test [1] was 0.628; in test [6], 0.59; in test [7], -0.0173; in test [8] it was 0.369; in [9], 0.869; in test [10] it was 1.96. In addition, the z-score was -2.89 (inactive) in test [2], -0.563 (inactive) in test [3], 0.478 (inactive) in [4] and -0.447 (inactive) in [5].
Consider `COCCOC(=O)N1C(=O)[C@@]2(c3cc(C#CCC(C(=O)OC)C(=O)OC)ccc31)[C@H](C(=O)N1CCCCCCC1)[C@H]1C(=O)O[C@H](c3ccccc3)[C@H](c3ccccc3)N1[C@@H]2c1ccc(OCCO)cc1`, for which the composite z-score in test [1] turned out to be 1.42; in test [6] it was 3.01; in test [7], 1.69; in test [8] it was 2.01; in [9], 1.87; in [10] it was 2.32. Further, the z-score was -2.31 (inactive) in test [2], -1.02 (inactive) in [3], -1.15 (inactive) in test [4] and -0.0519 (inactive) in test [5].
Consider `[N-]=[N+]=NCc1ccccc1C[C@]1(C(=O)NCCN2CCOCC2)N=C(c2ccc(OCCCO)cc2)O[C@H]1c1ccccc1N=[N+]=[N-]`, for which the composite z-score in test [1] was 0.152; in [6], 1.05; in [7] it was 0.279; in test [8] it was 0.304; in test [9], 0.283; in test [10] it was -0.0478. Besides, the z-score is -3.01 (inactive) in test [2], -0.446 (inactive) in test [3], 1.65 (inactive) in test [4] and -0.891 (inactive) in [5].
For the molecule `C=CCNC(=O)[C@@H]1[C@H]2C(=O)O[C@H](c3ccccc3)[C@H](c3ccccc3)N2[C@H](c2ccc(OCCO)cc2)[C@@]12C(=O)Nc1ccccc12`, the composite z-score in [1] was 0.358; in [6], 0.226; in test [7], -0.102; in [8], 0.355; in test [9], 0.209; in test [10], 1.61. Moreover, the z-score in [2] was -4.32 (inactive); in test [3], -2.23 (inactive); in [4] it was -0.905 (inactive); in [5], -1.87 (inactive).
With `C=CC[C@@H](OC(=O)Nc1ccc(OC)cc1)c1ccc(O)c2ccccc12`, the composite z-score in test [1] was 0.42; in test [6] it was 0.737; in test [7], 0.241; in [8] it was 1.31; in test [9], 0.625; in test [10], 2.03. Also, the z-score is -4.89 (inactive) in [2], -1.39 (inactive) in [3], 1.01 (inactive) in test [4] and 4.3 (inactive) in test [5].
Consider `C=CCOC(=O)[C@H]1[C@@H]2C(=O)O[C@@H](c3ccccc3)[C@@H](c3ccccc3)N2[C@@H](c2ccc(OCCOC(=O)[C@@H]3C[C@@H]4C(=O)NCC(=O)N4[C@@H]3c3ccc(O)cc3)cc2)[C@]12C(=O)Nc1ccccc12`, for which the composite z-score in test [1] was 0.773; in test [6], -0.0156; in test [7] it was -0.0221; in test [8], 0.342; in [9], 0.767; in test [10] it was 2.28. The z-score is -0.987 (inactive) in test [2], -0.759 (inactive) in test [3], 0.0205 (inactive) in test [4] and -0.979 (inactive) in [5].
As for `COCCCNC(=O)[C@@]1(C)c2ccccc2C(=O)N(Cc2cc(C(F)(F)F)cc(C(F)(F)F)c2)[C@H]1c1ccc(CO)cc1`, the composite z-score was -0.676 in test [1]; -0.673 in [6]; -0.0675 in test [7]; -1.37 in test [8]; -1.27 in test [9]; -0.207 in test [10]. The z-score in test [2] was -2.82 (inactive); in [3], -0.417 (inactive); in test [4] it was 0.468 (inactive); in [5] it was 0.243 (inactive).
